Screening results (PubChem BioAssay)
GDH-TPI counter: GDH-TPI coupling enzyme inhibitors, primary screen, artefact control for M. tuberculosis FBA inhibitor project, biochemical, absorbance, full deck. GDH-TPI coupled enzyme counterscreen, NADH absorbance. inhibition, % at 4.8 µM. 360,000 tested, 1.2% active. AID 588335, 2011; in the data active = inhibition above about 30%;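 also: 0% = DMSO wells and 100% = wells lacking the enzyme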
Mtb FBA inh: Mtb FBA enzyme inhibitors, primary screen, biochemical, fluorescence, strain H37Rv | AID 588726, 2011 | 360,000 tested, 2.3% active | Fructose-bisphosphate aldolase (Mycobacterium tuberculosis (strain ATCC 25618 / H37Rv)), … | inhibition, % at 1 µM | purified M. tuberculosis FBA, fluorescence read-out; in the data active = inhibition above about 27%;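 also: 0% = vehicle and 100% = reference inhibitor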
Target sequence (P9WQA3 whole entry, looked up): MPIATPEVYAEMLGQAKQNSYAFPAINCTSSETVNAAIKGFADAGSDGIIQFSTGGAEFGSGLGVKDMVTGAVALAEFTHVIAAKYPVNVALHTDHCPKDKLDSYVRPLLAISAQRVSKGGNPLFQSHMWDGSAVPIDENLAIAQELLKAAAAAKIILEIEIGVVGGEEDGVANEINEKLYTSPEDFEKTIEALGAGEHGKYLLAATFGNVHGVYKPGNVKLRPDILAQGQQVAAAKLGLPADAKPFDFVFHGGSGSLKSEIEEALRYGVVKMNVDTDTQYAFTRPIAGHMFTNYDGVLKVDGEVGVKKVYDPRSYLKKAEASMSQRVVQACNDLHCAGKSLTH
RecA intein inh: Mtb RecA intein splicing inhibitors, primary screen, biochemical, fluorescence, HTS | Protein RecA (Mycobacterium tuberculosis (strain ATCC 25618 / H37Rv)), P9WHJ3 | cell-free RecA intein splicing | inhibition, % (concentration not given with the values) | 290,000 tested, 0.75% active | AID 2221, 2009; in the data active = inhibition above about 30%; inconclusive = no clear call, values can overlap the other calls;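 also: 0% = vehicle wells and 100% = reference inhibitor control wells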
Rv3671c protease: Rv3671c serine protease inhibitors, primary screen, biochemical, fluorescence polarization, M. tuberculosis H37Rv. P9WHR9. inhibition, % at 5.96 µM. 320,000 tested, 0.048% active. AID 2606, 2010; in the data active = inhibition above about 38%;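 also: extracellular domain of Rv3671c used as enzyme; 0% = enzyme with DMSO and 100% = no enzyme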
Mtb UGM inh: M. tuberculosis UGM enzyme inhibitors, primary screen, biochemical, fluorescence polarization, single point. UDP-galactopyranose mutase (Mycobacterium tuberculosis (strain ATCC 25618 / H37Rv)), …. purified UGM, fluorescence polarization probe displacement. inhibition, % at 10 µM. 320,000 tested, 0.06% active. AID 504406, 2011; in the data active = inhibition above about 10%, passing the limit was not always enough; inconclusive = no clear call, values can overlap the other calls
Mtb bLac sens: beta-lactam sensitization of Mtb H37Rv, H37Rv; M. tuberculosis H37Rv growth with meropenem, percent inhibition; inhibition, % at 25 µM; 330,000 tested, 0.27% active; AID 434955, 2010; call rule not given here;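 also: growth measured after seven days incubation then overnight dye step; 0% = bacteria only wells and 100% = bacteria with antibiotic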
The depositor's hits bear a star. Rows were chosen to be rich in hits. Some 4% of all compounds tested hit in one or more screens of this group.

Results for O=C(NNS(=O)(=O)c1ccc(F)cc1)c1ccccc1 ?
GDH-TPI counter: 10; Mtb FBA inh: 147*; RecA intein inh: -1; Rv3671c protease: -2; Mtb UGM inh: 0; Mtb bLac sens: 3

What do the screens show for `COc1ccc(/C=C/C(=O)Nc2cccc(S(=O)(=O)NC3=NCCCCC3)c2)cc1OC`?
GDH-TPI counter: 35*; Mtb FBA inh: 6; Rv3671c protease: -18; Mtb UGM inh: 4; Mtb bLac sens: -3

What do the screens show for `COc1ccc(/C=C2\SC(=O)N(CCNC(=O)C3CC(=O)N(c4ccccc4)C3)C2=O)cc1` (stereo not drawn)?
GDH-TPI counter: 25; Mtb FBA inh: -2; RecA intein inh: 0; Rv3671c protease: 5; Mtb UGM inh: -2; Mtb bLac sens: 2

How did O=c1oc2ccccc2cc1-c1nc2ccccc2o1 do in these assays?
GDH-TPI counter: 60*; Mtb FBA inh: active; RecA intein inh: -73; Rv3671c protease: 8; Mtb UGM inh: 2; Mtb bLac sens: 79

How did COc1cc(/C=N/NC(=O)c2cc(-c3cccc(OC(C)C)c3)nc3ccccc23)ccc1O do in these assays?
GDH-TPI counter: 61*; Mtb FBA inh: 3; RecA intein inh: 2; Rv3671c protease: -16; Mtb UGM inh: -1; Mtb bLac sens: -7

Results for O=C(COC(=O)Cc1ccc(F)cc1)Nc1ccc2[nH]c(=O)[nH]c2c1 ?
GDH-TPI counter: -6; Mtb FBA inh: -1; RecA intein inh: -4; Rv3671c protease: 6; Mtb UGM inh: -1; Mtb bLac sens: 2

Results for NS(=O)(=O)c1ccc(N2N=C(c3ccccc3)CC2c2cccc(Cl)c2)cc1 (stereo not drawn) ?
GDH-TPI counter: 19; Mtb FBA inh: 178*

Results for CCNC(=O)NC1(C(=O)N2CCC(Cc3ccccc3)CC2)CCCCC1 ?
GDH-TPI counter: -4; Mtb FBA inh: 0; RecA intein inh: -2; Mtb UGM inh: 3; Mtb bLac sens: -3

How did COC(=O)/C=C1\S/C(=N/N=C/c2ccccc2)NC1=O do in these assays?
GDH-TPI counter: 46*; Mtb FBA inh: -3; RecA intein inh: -6; Rv3671c protease: -3; Mtb bLac sens: 94

What do the screens show for `CCO/C(C)=N/n1c2nc3ccccc3nc2c2c(=O)n(Cc3ccccc3Cl)c(C)nc21`?
GDH-TPI counter: 33*; Mtb FBA inh: -4; RecA intein inh: 0; Rv3671c protease: -9; Mtb UGM inh: 0; Mtb bLac sens: 90

What do the screens show for `N/C(=N\c1nc2c(c(=O)[nH]1)CCCC2)Nc1ccccc1Sc1ccccc1`?
GDH-TPI counter: -15; Mtb FBA inh: 2; RecA intein inh: 4; Rv3671c protease: -1; Mtb UGM inh: 0

What do the screens show for `CN(C)C=Nc1ccc2nn(-c3ccccc3)nc2c1`?
GDH-TPI counter: 10; Mtb FBA inh: 177*; RecA intein inh: -26; Rv3671c protease: -5; Mtb UGM inh: -4; Mtb bLac sens: 96

What do the screens show for `COC1=C/C(=C/c2c(N)n3nc(CC(=O)N4CCCCC4)sc3nc2=O)C=CC1=O`?
GDH-TPI counter: 34*; Mtb FBA inh: 2; RecA intein inh: -1; Rv3671c protease: -3; Mtb UGM inh: -19; Mtb bLac sens: 4

What do the screens show for `Cc1ccc(-c2cc(-c3ccccc3)c3c(N)c(S(C)(=O)=O)sc3n2)cc1`?
GDH-TPI counter: 14; Mtb FBA inh: 15; Rv3671c protease: -14; Mtb UGM inh: 3; Mtb bLac sens: 12

How did CCc1ccccc1NC(=O)CSc1nnc(C2CC2)n1CC1CCCO1 (stereo not drawn) do in these assays?
GDH-TPI counter: 5; Mtb FBA inh: 4; RecA intein inh: 1; Rv3671c protease: -8; Mtb UGM inh: 4; Mtb bLac sens: -3

How did NS(=O)(=O)c1ccc(CNC(=O)C2(c3ccc(Cl)cc3)CC2)cc1 do in these assays?
GDH-TPI counter: 4; Mtb FBA inh: -1; RecA intein inh: 1; Rv3671c protease: 2; Mtb UGM inh: -2; Mtb bLac sens: 20

How did N#C/C(=C\c1ccc2c(c1)OCCO2)C(=O)Nc1ccc(C(=O)O)cc1 do in these assays?
GDH-TPI counter: 22; Mtb FBA inh: 0; RecA intein inh: -1; Rv3671c protease: 4; Mtb UGM inh: 3; Mtb bLac sens: -1

How did COc1cc(/C=N/NC(=O)c2ccc(-n3cccc3)cc2)ccc1O do in these assays?
GDH-TPI counter: 43*; Mtb FBA inh: -2; RecA intein inh: -2; Rv3671c protease: 15; Mtb UGM inh: 1; Mtb bLac sens: 4

How did COc1ccc(-c2coc3cc(OC)ccc3c2=O)cc1 do in these assays?
GDH-TPI counter: 17; Mtb FBA inh: 7

Results for CC(=O)Nc1ccc(-c2csc(NC(=O)C3CSC4(C)CCC(=O)N34)n2)cc1 (stereo not drawn) ?
GDH-TPI counter: 4; Mtb FBA inh: -2; RecA intein inh: -4; Rv3671c protease: -5; Mtb UGM inh: 0; Mtb bLac sens: -1

What do the screens show for `COc1ccc(-c2[nH]nc3c2C(c2ccsc2)C(C#N)=C(N)O3)cc1` (stereo not drawn)?
GDH-TPI counter: 15; Mtb FBA inh: 1; RecA intein inh: 71*; Rv3671c protease: -3; Mtb UGM inh: 2; Mtb bLac sens: 4

How did CCOc1ccccc1C(=O)N[C@H](C(=O)Nc1nc2c(s1)CCCC2)C(C)C do in these assays?
GDH-TPI counter: -2; Mtb FBA inh: -5; RecA intein inh: 10; Rv3671c protease: -7; Mtb UGM inh: -1; Mtb bLac sens: 87

Results for Cc1c(NC(=O)CN2C(=O)c3ccc([N+](=O)[O-])cc3C2=O)c(=O)n(-c2ccccc2)n1C ?
GDH-TPI counter: -6; Mtb FBA inh: -3; Rv3671c protease: -3; Mtb UGM inh: -1; Mtb bLac sens: 0

How did Cc1cc(C)nc(NNC2=CC(=[N+]3CCCCC3)CC(C)(C)C2)n1 do in these assays?
GDH-TPI counter: 10; Mtb FBA inh: 5; RecA intein inh: 2; Rv3671c protease: -1; Mtb UGM inh: 0; Mtb bLac sens: 10

Results for N#Cc1c(-c2ccc(Cl)cc2)c(C#N)c(=O)n(N)c1N ?
GDH-TPI counter: 33*; Mtb FBA inh: -4; RecA intein inh: 3; Rv3671c protease: 4; Mtb UGM inh: 2; Mtb bLac sens: 0

Results for C=CCn1c(-c2cccs2)nc2nc3ccccc3nc21 ?
GDH-TPI counter: 25; Mtb FBA inh: active; RecA intein inh: -2; Rv3671c protease: -5; Mtb UGM inh: 1; Mtb bLac sens: -3

Results for COc1ccc(/C(C)=N/NC(=O)C2CC2)cc1 ?
GDH-TPI counter: -1; Mtb FBA inh: 1; RecA intein inh: 2; Rv3671c protease: -4; Mtb UGM inh: 0; Mtb bLac sens: 9

What do the screens show for `CC(=O)Nc1oc(-c2cccc3ccccc23)nc1C#N`?
GDH-TPI counter: 5; Mtb FBA inh: 164*; Rv3671c protease: -8; Mtb UGM inh: -1; Mtb bLac sens: -3

How did Cc1cc(NC(=O)CCC(=O)N(c2ccc(F)cc2)C(C(=O)NC2CCCC2)c2cccnc2)no1 (stereo not drawn) do in these assays?
GDH-TPI counter: -4; Mtb FBA inh: -3; RecA intein inh: -4; Rv3671c protease: 7; Mtb UGM inh: -1; Mtb bLac sens: -3
